Data: PubChem BioAssay AID1159580 (chemical genetic matrix, 2015)
In all, about 5,500 compounds went through this assay and about 2,000 (36%) were called active. Roughly 18% stayed inconclusive and do not appear here. Rule as the data show it: active = normalized growth mostly below about 0.91 (no sharp cut-off); inconclusive = no clear call, values can overlap the other calls; inactive = mostly above about 0.92. Some of the results follow.

Assay: chemical genetic growth profiling, strain panel (AID 1159580);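 also: tested at 20 µM; growth read once vehicle control cultures reached saturation at 30 °C; 1 = growth at the plate median or of vehicle wells; lower values mean less growth of the strain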
Settings: growth OD

Measured: normalized growth

CC1Cc2ccccc2N1NC(=O)c1ccc(Cl)c(S(N)(=O)=O)c1 (centres undefined)
inactive: S. cerevisiae deletion strains, locus YJR043C, strain POL32, hits give low values 1.02 | S. cerevisiae deletion strains, locus YJR066W, strain TOR1, hits give low values 0.94 | S. cerevisiae deletion strains, locus YJR075W, strain HOC1, hits give low values 1.01 | S. cerevisiae deletion strains, locus YKL009W, strain mrt4, hits give low values 1.01 | S. cerevisiae deletion strains, locus YKL068W, hits give low values 0.994 | S. cerevisiae deletion strains, locus YKL085W, strain MDH1 (second series), hits give low values 0.988 | S. cerevisiae deletion strains, locus YKL085W, strain MDH1, hits give low values 0.988 | S. cerevisiae deletion strains, locus YKL160W, strain elf1, hits give low values 0.991 | S. cerevisiae deletion strains, locus YKR001C, strain vps1, hits give low values 1.01 | S. cerevisiae deletion strains, locus YKR026C, strain gcn3, hits give low values 0.997 | S. cerevisiae deletion strains, locus YKR091W, strain srl3, hits give low values 0.997 | S. cerevisiae deletion strains, locus YLL001W, strain dnm1, hits give low values 0.994 | S. cerevisiae deletion strains, locus YLL026W, hits give low values 0.999 | S. cerevisiae deletion strains, locus YLL041C, strain sdh2, hits give low values 0.998 | S. cerevisiae deletion strains, locus YLR027C, strain aat2, hits give low values 1 | S. cerevisiae deletion strains, locus YLR039C, strain RIC1, hits give low values 1.03 | S. cerevisiae deletion strains, locus YLR058C, strain SHM2, hits give low values 1.01 | S. cerevisiae deletion strains, locus YLR102C, strain apc9, hits give low values 0.989 | S. cerevisiae deletion strains, locus YLR113W, strain HOG1, hits give low values 1 | S. cerevisiae deletion strains, locus YLR221C, strain rsa3, hits give low values 0.989 | S. cerevisiae deletion strains, locus YLR258W, strain gsy2, hits give low values 1.01 | S. cerevisiae deletion strains, locus YLR262C, strain YPT6 (second series), hits give low values 0.996 | S. cerevisiae deletion strains, locus YLR262C, strain YPT6, hits give low values 1.04 | S. cerevisiae deletion strains, locus YLR268W, strain sec22, hits give low values 1.03 | S. cerevisiae deletion strains, locus YLR320W, strain mms22, hits give low values 1 | S. cerevisiae deletion strains, locus YLR330W, strain CHS5, hits give low values 1.01 | S. cerevisiae deletion strains, locus YLR342W, strain FKS1 (second series), hits give low values 1.01 | S. cerevisiae deletion strains, locus YLR342W, strain FKS1, hits give low values 0.999 | S. cerevisiae deletion strains, locus YLR357W, strain rsc2, hits give low values 1.03 | S. cerevisiae deletion strains, locus YLR370C, strain arc18, hits give low values 1.01 | S. cerevisiae deletion strains, locus YLR371W, strain rom2, hits give low values 0.99 | S. cerevisiae deletion strains, locus YLR384C, strain iki3, hits give low values 1.01 | S. cerevisiae deletion strains, locus YLR418C, strain cdc73, hits give low values 0.989 | S. cerevisiae deletion strains, locus YML016C, strain PPZ1, hits give low values 1.01 | S. cerevisiae deletion strains, locus YML032C, strain rad52, hits give low values 0.994 | S. cerevisiae deletion strains, locus YML120C, strain ndi1, hits give low values 0.987 | S. cerevisiae deletion strains, locus YML124C, strain tub3, hits give low values 0.999 | S. cerevisiae deletion strains, locus YMR058W, strain fet3, hits give low values 1.01 | S. cerevisiae deletion strains, locus YMR078C, strain ctf18, hits give low values 0.994 | S. cerevisiae deletion strains, locus YMR125W, strain sto1, hits give low values 1.01 | S. cerevisiae deletion strains, locus YMR129W, hits give low values 1.01 | S. cerevisiae deletion strains, locus YMR205C, strain PFK2, hits give low values 0.985 | S. cerevisiae deletion strains, locus YMR223W, strain ubp8, hits give low values 0.977 | S. cerevisiae deletion strains, locus YMR231W, strain pep5, hits give low values 1 | S. cerevisiae deletion strains, locus YMR263W, strain SAP30, hits give low values 1.02 | S. cerevisiae deletion strains, locus YMR307W, strain GAS1, hits give low values 1.04 | S. cerevisiae deletion strains, locus YNL067W, strain RPL9B, hits give low values 1.01 | S. cerevisiae deletion strains, locus YNL071W, strain lat1, hits give low values 1.01 | S. cerevisiae deletion strains, locus YNL183C, strain NPR1, hits give low values 0.958 | S. cerevisiae deletion strains, locus YNL209W, strain ssb2, hits give low values 1 | S. cerevisiae deletion strains, locus YNL233W, strain BNI4, hits give low values 1.01 | S. cerevisiae deletion strains, locus YNL248C, strain rpa49, hits give low values 0.989 | S. cerevisiae deletion strains, locus YNL250W, strain rad50, hits give low values 0.984 | S. cerevisiae deletion strains, locus YNL271C, strain bni1, hits give low values 0.995 | S. cerevisiae deletion strains, locus YNL298W, strain CLA4, hits give low values 0.995 | S. cerevisiae deletion strains, locus YNL307C, strain MCK1, hits give low values 0.996 | S. cerevisiae deletion strains, locus YNL322C, strain KRE1 (second series), hits give low values 0.997 | S. cerevisiae deletion strains, locus YNR049C, strain mso1, hits give low values 1 | S. cerevisiae deletion strains, locus YNR052C, strain pop2, hits give low values 0.991 | S. cerevisiae deletion strains, locus YOL006C, strain TOP1, hits give low values 1.01 | S. cerevisiae deletion strains, locus YOL012C, strain htz1 0.983 | S. cerevisiae deletion strains, locus YOL147C, strain pex11, hits give low values 1 | S. cerevisiae deletion strains, locus YOR001W, strain rrp6, hits give low values 0.975 | S. cerevisiae deletion strains, locus YOR061W, strain CKA2, hits give low values 1.02 | S. cerevisiae deletion strains, locus YOR069W, strain VPS5, hits give low values 1.01 | S. cerevisiae deletion strains, locus YOR070C, strain gyp1, hits give low values 1 | S. cerevisiae deletion strains, locus YOR080W, strain dia2, hits give low values 1 | S. cerevisiae deletion strains, locus YOR083W, strain WHI5, hits give low values 0.983 | S. cerevisiae deletion strains, locus YOR106W, strain vam3, hits give low values 0.981 | S. cerevisiae deletion strains, locus YOR136W, strain idh2, hits give low values 0.992 | S. cerevisiae deletion strains, locus YOR144C, strain elg1, hits give low values 0.998 | S. cerevisiae deletion strains, locus YOR184W, strain ser1, hits give low values 0.982 | S. cerevisiae deletion strains, locus YOR231W, strain MKK1, hits give low values 0.971 | S. cerevisiae deletion strains, locus YOR265W, strain rbl2, hits give low values 1.02 | S. cerevisiae deletion strains, locus YOR270C, strain vph1, hits give low values 0.997 | S. cerevisiae deletion strains, locus YOR290C, strain snf2, hits give low values 0.952 | S. cerevisiae deletion strains, locus YOR316C, strain cot1, hits give low values 0.994 | S. cerevisiae deletion strains, locus YPL051W, strain arl3, hits give low values 0.993 | S. cerevisiae deletion strains, locus YPL055C, strain LGE1, hits give low values 1 | S. cerevisiae deletion strains, locus YPL078C, strain atp4, hits give low values 0.984 | S. cerevisiae deletion strains, locus YPL106C, strain sse1, hits give low values 0.994 | S. cerevisiae deletion strains, locus YPL240C, strain hsp82, hits give low values 1.01 | S. cerevisiae deletion strains, locus YPL256C, strain CLN2, hits give low values 0.998 | S. cerevisiae deletion strains, locus YPR119W, strain clb2, hits give low values 0.991 | S. cerevisiae deletion strains, locus YPR141C, strain kar3, hits give low values 0.998 | S. cerevisiae deletion strains, locus YPR163C, strain tif3, hits give low values 1 | S. cerevisiae deletion strains, locus YPR167C, strain met16, hits give low values 0.997 | S. cerevisiae deletion strains, strain wtn01, hits give low values 1.02 | S. cerevisiae strains, strain wild type, hits give low values 1.01
